A short description of assay [1]: A CellTox Green Cytotoxicity Assay to monitor cytotoxicity in HepG2 cells - 16 hour (AID 1224876). Further: nearly all actives have a fitted effect of over 45% in size. A digest of the protocol: (§1)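 Measurements at 0, 8, 16, 24, 32 and 40 h of treatment captured CellTox Green fluorescence in HepG2 cells that had been co-plated with reagent and preincubated 5 h at 37 C/5% CO2.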
Assay [2] in a line: qHTS RealTime-Glo MT Cell Viability Assay in HepG2 cells - 32 hour (AID 1224877). Further: nearly all actives have a fitted effect of over 55% in size. A digest of the protocol: (§2)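 Luminescence read-out: viable HepG2 cells reduce a prosubstrate to a NanoLuc substrate, giving a signal proportional to live cell number. Reads taken at 0, 8, 16, 24, 32 and 40 h of compound exposure at 37 C.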
Assay [3] in a line: A CellTox Green Cytotoxicity Assay to monitor cytotoxicity in HepG2 cells - 24 hour (AID 1224878). Further: nearly all actives have a fitted effect of over 45% in size. A digest of the protocol:
as §1

Assay [4] in a line: A CellTox Green Cytotoxicity Assay to monitor cytotoxicity in HepG2 cells - 40 hour (AID 1224879). Further: nearly all actives have a fitted effect of over 40% in size. In short, it runs like this:
as §1

Assay [5] can be described thus: qHTS RealTime-Glo MT Cell Viability Assay in HEK293 cells - 0 hour (AID 1224880). Further: top concentration of the series differs between compounds; nearly all actives have a fitted effect of over 45% in size. A digest of the protocol: (§3)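 HEK293 + NanoLuc + prosubstrate, 600 cells/well; 5 h, 37 C/5% CO2; compound 23 nL in DMSO by pintool; 37 C; luminescence read at 0, 8, 16, 24, 32 and 40 h time points.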
The nature of assay [6]: A CellTox Green Cytotoxicity Assay to monitor cytotoxicity in HEK293 cells - 32 hour (AID 1224881). Further: nearly all actives have a fitted effect of over 40% in size. A digest of the protocol:
(§4)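 Tox21 screen in HEK293: membrane-impermeant cyanine dye fluoresces on binding dead-cell DNA; compound pinned 5 h post-seeding, plates held at 37 C, signal read repeatedly through 40 h.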

The nature of assay [7]: A CellTox Green Cytotoxicity Assay to monitor cytotoxicity in HepG2 cells - 0 hour (AID 1224882). Further: nearly all actives have a fitted effect of over 35% in size. A digest of the protocol: as §1
Assay [8] is described as follows: A CellTox Green Cytotoxicity Assay to monitor cytotoxicity in HepG2 cells - 32 hour (AID 1224883). Further: nearly all actives have a fitted effect of over 50% in size. In short, it runs like this: as §1
The nature of assay [9]: qHTS RealTime-Glo MT Cell Viability Assay in HepG2 cells - 16 hour (AID 1224885). Further: nearly all actives have a fitted effect of over 50% in size. A digest of the protocol: as §2
The nature of assay [10]: qHTS RealTime-Glo MT Cell Viability Assay in HEK293 cells - 8 hour (AID 1224887). Further: nearly all actives have a fitted effect of over 50% in size. Further: potency means the concentration at half of the fitted maximal effect. On activity change, negative = cytotoxicity: top concentration of the series differs between compounds. In short, it runs like this: as §3
On the technique in general: In qHTS, concentration-response curves come from the screen itself.

The nature of assay [11]: A CellTox Green Cytotoxicity Assay to monitor cytotoxicity in HEK293 cells - 16 hour (AID 1224888). Further: nearly all actives have a fitted effect of over 35% in size. A digest of the protocol:
as §4

A short description of assay [12]: qHTS RealTime-Glo MT Cell Viability Assay in HepG2 cells - 0 hour (AID 1224889). Further: nearly all actives have a fitted effect of over 50% in size. In short, it runs like this:
as §2

Assay [13] can be described thus: qHTS assay to identify small molecule antagonists of the estrogen receptor alpha (ER-alpha) signaling pathway using the BG1 cell line in the presence of 0.1 nM 17-beta-estradiol - cell viability counter screen (AID 1259241). Further: nearly all actives have a fitted effect of over 40% in size. In short, it runs like this: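 Cells were plated and left 24 hr, compounds in DMSO were pinned in, 17beta-estradiol was added to 0.1 nM final, and after 22 hr CellTiter-Fluor reagent was added for 30 min before fluorescence was read.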

Assay [14] is described as follows: A CellTox Green Cytotoxicity Assay to monitor cytotoxicity in HEK293 cells - 8 hour (AID 1224884). Further: nearly all actives have a fitted effect of over 35% in size. A digest of the protocol: as §4
A short description of assay [15]: qHTS RealTime-Glo MT Cell Viability Assay in HEK293 cells - 24 hour (AID 1224886). Further: nearly all actives have a fitted effect of over 50% in size. Further: potency means the concentration at half of the fitted maximal effect. On activity change, negative = cytotoxicity: top concentration of the series differs between compounds. A digest of the protocol: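 Nonlytic real-time viability readout: viable cells convert prosubstrate to NanoLuc substrate, giving luminescence proportional to live cell number. HEK293, 600 cells/well, compound added after 5 h, continuous culture at 37 C.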
A short description of assay [16]: A CellTox Green Cytotoxicity Assay to monitor cytotoxicity in HepG2 cells - 8 hour (AID 1224890). Further: nearly all actives have a fitted effect of over 45% in size. A digest of the protocol: as §1
A short description of assay [17]: qHTS assay to identify small molecule antagonists of the androgen receptor (AR) signaling pathway using the MDA cell line in the presence of 0.5 nM R1881 - cell viability counter screen (AID 1259242). Further: nearly all actives have a fitted effect of over 45% in size. A digest of the protocol:
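Concentration-response screen of compounds for toxicity in MDA-kb2 reporter cells: 16 hr at 37C with 0.5 nM R1881, endpoint live-cell protease fluorescence measured in the reporter wells.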

Assay [18] deals with Estrogen receptor (Homo sapiens) (UniProt P03372). As to the kind of experiment: qHTS assay to identify small molecule antagonists of the estrogen receptor alpha (ER-alpha) signaling pathway using the BG1 cell line in the presence of 0.1 nM 17-beta-estradiol (AID 1259244). Further: nearly all actives have a fitted effect of over 50% in size. In short, it runs like this:
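Compounds were tested against 0.1 nM (final) 17beta-estradiol in VM7Luc4E2 cells, which express full-length ER-alpha and an ERE-luciferase reporter; luminescence was recorded following 22 h exposure.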

Assay [19] is described as follows: qHTS assay to identify small molecule phospholipidosis (PLD) inducers (AID 1259344; active means well fitted curve in the direction sought with a large enough effect; an effect the other way counts as inactive or inconclusive). In short, it runs like this: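 Phospholipid accumulation was scored by imaging: fixed, Hoechst-counterstained HepG2 cells stained with LipidTOX Red after 24 h compound exposure at 37 C. Read-outs were pit count and pit intensity per well or per cell, with amiodarone and DMSO controls.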

A number with no mark means an inactive call. Inconclusive results are not listed. The source made the active and inactive calls. Unless noted, the call rests on the fitted dose curve; in most records, active means well fitted curve in the direction sought with a large enough effect in the repeat runs; inconclusive means weak or mixed curves; inactive means no such curve, though single readings can be large; an effect the other way counts as inactive or inconclusive.
On the % scale 0 is the no-effect control and ±100 the full control effect.

Sequence of Estrogen receptor (Homo sapiens) (P03372 whole entry, looked up): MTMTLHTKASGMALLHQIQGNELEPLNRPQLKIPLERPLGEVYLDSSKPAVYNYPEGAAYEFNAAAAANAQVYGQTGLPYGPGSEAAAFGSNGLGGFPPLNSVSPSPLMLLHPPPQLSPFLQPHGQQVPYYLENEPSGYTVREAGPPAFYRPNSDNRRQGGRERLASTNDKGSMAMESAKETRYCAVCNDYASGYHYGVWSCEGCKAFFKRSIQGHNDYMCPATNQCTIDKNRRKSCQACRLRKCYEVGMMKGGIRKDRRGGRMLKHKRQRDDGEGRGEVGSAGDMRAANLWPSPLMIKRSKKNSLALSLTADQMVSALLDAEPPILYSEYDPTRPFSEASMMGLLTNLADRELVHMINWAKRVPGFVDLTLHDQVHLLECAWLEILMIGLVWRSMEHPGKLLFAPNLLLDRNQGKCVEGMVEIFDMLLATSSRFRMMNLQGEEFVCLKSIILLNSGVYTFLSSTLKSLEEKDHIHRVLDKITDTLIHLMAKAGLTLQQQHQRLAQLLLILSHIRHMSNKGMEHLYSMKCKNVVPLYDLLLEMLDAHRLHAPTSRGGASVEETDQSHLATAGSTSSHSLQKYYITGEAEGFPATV

Turning to `CN(C1CCCCC1)S(=O)(=O)c1ccccc1N`, the Potency result in assay [1], in [3], in [4], in assay [6], in assay [7] and in [8] was “inactive” throughout. Besides, the Potency result in [10], in [11], in assay [12] and in assay [13] was “inactive” each time. Moreover, the result in [2], in assay [5] and in assay [9] was inactive.
`C=CCOc1cc(Cl)ccc1C(=O)NCCN(CC)CC`: the Potency entry in assay [1], in assay [3], in assay [4], in [7], in assay [8] and in assay [14] was “inactive” in each case. Further, the Potency result in assay [15], in [10], in assay [11], in [12], in assay [16] and in [13] was “inactive” in each case. For the same molecule, the outcome in assay [2], in [5] and in assay [9] was inactive.
Turning to `CC1CCC(C(C)(C)S)C(=O)C1` (configuration not stated), the Potency entry in assay [1], in assay [3], in [4], in [6], in assay [7] and in [8] was “inactive” each time. The Potency result in assay [14], in [11], in assay [12], in assay [16], in assay [13] and in [17] was “inactive” throughout. The outcome in assay [2] and in assay [9] was inactive. In addition, the Potency in [15] is 3.89 µM (active); in assay [10] it was 19.5 µM (active).
As to `CC(C)COC(=O)CC(C(=O)OCC(C)C)S(=O)(=O)O` (configuration not stated), the Potency entry in assay [1], in assay [3], in assay [4], in assay [6], in assay [7] and in assay [8] was “inactive” throughout. The Potency result in assay [14], in [15], in assay [10], in assay [11], in assay [12] and in assay [16] was “inactive” each time. Moreover, the Potency result in assay [13] was “inactive”. The molecule was classed as inactive in assay [2] and in [9].
Regarding `Cc1cccc(C(=O)O)c1[N+](=O)[O-]`, the Potency result in [1], in assay [3], in [4], in [6], in assay [7] and in assay [8] was “inactive” throughout. Besides, the Potency entry in assay [14], in assay [15], in assay [10], in assay [11], in assay [12] and in assay [16] was “inactive” each time. Further, the Potency result in assay [13], in assay [17] and in assay [18] was “inactive” throughout. Besides, the molecule was classed as inactive in assay [2] and in [9].
Take `O=C(COCCOCCOCC(=O)Nc1c(I)cc(I)c(C(=O)O)c1I)Nc1c(I)cc(I)c(C(=O)O)c1I`: the Potency result in [1], in assay [3], in assay [4], in assay [7], in assay [8] and in assay [14] was “inactive” throughout. For the same molecule, the Potency result in assay [15], in assay [10], in [11], in assay [12], in assay [16] and in assay [13] was “inactive” in each case. For the same molecule, in [17], the Potency entry is “inactive”. Further, the molecule was classed as inactive in assay [2], in assay [5], in assay [9] and in [19].
In the case of `CO[Si](CCCCl)(OC)OC`, the Potency entry in assay [1], in assay [3], in assay [4], in assay [6], in assay [7] and in assay [8] was “inactive” throughout. Moreover, the Potency entry in assay [14], in [11], in [12], in assay [16], in assay [13] and in [17] was “inactive” in each case. For the same molecule, the molecule was classed as inactive in [2], in assay [5] and in assay [9].
For the molecule `C=C(C)[C@@H]1CC[C@@H](C)C[C@@H]1O`, the Potency entry in assay [1], in assay [3], in [4], in assay [6], in assay [7] and in assay [8] was “inactive” each time. The Potency entry in [14], in [15], in assay [10], in [11], in [12] and in assay [16] was “inactive” each time. For the same molecule, the Potency result in [13] was “inactive”. Further, the result in [2] and in assay [9] was inactive.
Consider `O=C(O)Cc1cccc(-c2cc(CCCCCCc3ccc(O[C@H]4O[C@H](CO)[C@@H](O)[C@H](O)[C@@H]4O)c(-c4cccc(CC(=O)O)c4)c3)ccc2O[C@H]2O[C@H](CO)[C@@H](O)[C@H](O)[C@@H]2O)c1`, for which the cytotoxicity increase in assay [1] was 15.1% [at 0.29 µM]; in assay [4], 20% [at 0.29 µM]; in assay [6], -14.2% [at 0.29 µM]; in [14] it was -1.66% [at 0.29 µM]; in assay [16], 23.5% [at 0.29 µM]. Also, the activity change, negative = cytotoxic in assay [2] was -9.69% [at 0.29 µM]; in assay [9] it was 17.8% [at 0.29 µM]. Moreover, the cytotoxicity in assay [3] is 15.2% [at 0.29 µM]. Also, the values for the activity change, negative = cytotoxicity in [5], in assay [10] and in assay [13] were 3.85% [at 0.29 µM], 11.8% [at 0.29 µM] and -0.713% [at 0.349 µM], respectively. The activity change in assay [11] was -7.34% [at 0.29 µM, hits give high values]. Moreover, the viability change, negative = cytotoxic in assay [17] is -0.767% [at 0.349 µM]. In assay [19], the call was inactive.

For the origin of these results see PubChem BioAssay (Tox21).
